High-throughput results deposited in PubChem by several laboratories.
Mtb UGM inh: blocks M. tuberculosis UGM enzyme; actives 0.06% (n = 320,000); AID 504406; P9WIQ1; purified UGM, fluorescence polarization probe displacement; inhibition, % at 10 µM; in the data active = inhibition above about 10%, passing the limit was not always enough
Mtb bLac sens: beta-lactam sensitization of Mtb H37Rv | M. tuberculosis H37Rv growth with meropenem, percent inhibition | actives 0.27% (n = 330,000) | inhibition, % at 25 µM; call rule not given here;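 note: growth measured after seven days incubation then overnight dye step; 0% = bacteria only wells and 100% = bacteria with antibiotic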
Rv3671c inh: Rv3671c (M. tuberculosis) protease inhibition; P9WHR9; inhibition, % at 5.96 µM; actives 0.048% (n = 320,000); AID 2606; in the data active = inhibition above about 38%;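 note: extracellular domain of Rv3671c used as enzyme; 0% = enzyme with DMSO and 100% = no enzyme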
Target sequence (P9WHR9 whole entry, looked up, the tested form may be a part): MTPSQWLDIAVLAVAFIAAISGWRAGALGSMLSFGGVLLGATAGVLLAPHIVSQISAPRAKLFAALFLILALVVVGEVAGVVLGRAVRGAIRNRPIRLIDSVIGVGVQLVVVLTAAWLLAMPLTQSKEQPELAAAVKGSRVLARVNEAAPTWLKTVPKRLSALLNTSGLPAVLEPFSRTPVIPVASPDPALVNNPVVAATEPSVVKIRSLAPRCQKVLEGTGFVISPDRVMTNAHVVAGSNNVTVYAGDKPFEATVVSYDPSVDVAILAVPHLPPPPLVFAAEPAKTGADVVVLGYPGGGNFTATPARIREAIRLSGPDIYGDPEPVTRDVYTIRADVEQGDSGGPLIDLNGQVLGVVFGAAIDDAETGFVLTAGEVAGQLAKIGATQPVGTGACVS
Mtb FBA inh: inhibitors of M. tuberculosis fructose-bisphosphate aldolase | purified M. tuberculosis FBA, fluorescence read-out | P9WQA3 | AID 588726 | actives 2.3% (n = 360,000) | inhibition, % at 1 µM;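 note: 0% = vehicle and 100% = reference inhibitor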
Target sequence (P9WQA3 whole entry, looked up): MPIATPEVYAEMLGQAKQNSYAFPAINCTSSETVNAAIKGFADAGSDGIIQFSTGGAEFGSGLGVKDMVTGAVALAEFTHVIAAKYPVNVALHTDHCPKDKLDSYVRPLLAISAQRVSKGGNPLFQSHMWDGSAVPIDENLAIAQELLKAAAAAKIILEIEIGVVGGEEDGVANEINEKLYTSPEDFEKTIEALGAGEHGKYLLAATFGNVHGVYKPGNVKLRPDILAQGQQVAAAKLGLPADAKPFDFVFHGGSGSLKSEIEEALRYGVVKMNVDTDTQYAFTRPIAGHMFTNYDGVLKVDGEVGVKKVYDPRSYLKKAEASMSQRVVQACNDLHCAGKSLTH
RecA splice inh: inhibitors of M. tuberculosis RecA intein splicing. actives 0.75% (n = 290,000). P9WHJ3. AID 2221. cell-free RecA intein splicing, fluorescence. inhibition, % (concentration not given with the values); in the data active = inhibition above about 30%;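 note: 0% = vehicle wells and 100% = reference inhibitor control wells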
GDH-TPI counter-1: inhibits GDH-TPI coupling enzymes, artifact for Mtb FBA screen | GDH-TPI coupled enzyme counterscreen, NADH absorbance | inhibition, % at 4.8 µM | actives 1.2% (n = 360,000) | AID 588335; in the data active = inhibition above about 30%;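 note: 0% = DMSO wells and 100% = wells lacking the enzyme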
Rv3671c cf: Rv3671c protease inhibition, confirmation; shares compounds with Rv3671c inh; inhibition, % at 5.96 µM; actives 40% (n = 140); AID 2761; in the data active = inhibition above about 38%
DNA intercalat: intercalates into DNA, flagged in counter-screen | shares compounds with Mtb UGM inh | acridine orange-DNA binding, fluorescence polarization | AC50, µM | actives 60% (n = 35) | AID 463198;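 active = fitted AC50 no greater than ten times the top concentration tested, cut at about 17 µM in these data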
Mtb FBA confirm: confirmation of M. tuberculosis fructose-bisphosphate aldolase inhibitors; shares compounds with Mtb FBA inh; AID 651616; purified M. tuberculosis FBA, fluorescence read-out; inhibition, % at 1 µM; actives 78% (n = 5,600);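 note: 0% = vehicle wells and 100% = reference inhibitor wells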
GDH-TPI counter-2: counter-screen for M. tuberculosis FBA inhibitors: GDH-TPI coupled enzyme inhibition | shares compounds with Mtb FBA inh | GDH-TPI coupled enzyme counterscreen, fluorescence | inhibition, % at 1 µM | actives 81% (n = 5,600); in the data active = inhibition above about 10%
GDH-TPI dose: counter-screen for M. tuberculosis FBA inhibitors: GDH-TPI dose response. shares compounds with Mtb FBA inh. GDH-TPI coupled enzyme assay, fluorescence, artifact counterscreen. IC50, µM. actives 79% (n = 170); call rule not given here
The depositor's hits bear a star; ? = inconclusive; nt = no result given; + = active, no number. Hits are enriched below; roughly 4% of the tested compounds scored in any of these assays. Cut-off read from the data, not from the text of the source, unless noted: active = inhibition above about 27%; inactive = the rest.

SMILES	Mtb UGM inh	Mtb bLac sens	Rv3671c inh	Mtb FBA inh	RecA splice inh	GDH-TPI counter-1	Mtb FBA confirm	GDH-TPI counter-2	others
COc1ccc(/C=N/c2oc(-c3ccccc3)cc2C#N)cc1OC	0.2	-4.7	-0.4	48.4*	-1.6	2.0	28.1*	24.6*
C=CCN=C1SCC(=O)N1S(=O)(=O)c1ccc(C)cc1	1.3	-8.0	-8.5	-0.2	1.0	3.2	nt	nt
Cc1ccc(C)c(NC(=O)CN(C)C(=O)c2ccc(-c3cccc(C(F)(F)F)c3)o2)c1	-1.2	2.7	-5.8	-2.7	-2.2	-6.5	nt	nt
Cc1nn(C)c(C)c1N1C(=O)c2cccc3c(N)ccc(c23)C1=O	67.9*	-16.8	11.2	-16.4	nt	18.7	nt	nt	DNA intercalat=6.1*
CCCS(=O)(=O)NC(=O)C1(C)CCN(C(=O)c2snnc2C)C1 (stereo unspecified)	nt	nt	nt	-3.5	nt	1.8	nt	nt
CCOc1ccc(N=c2oc3cc(O)ccc3cc2C(=O)NCC2CCCO2)cc1 (stereo unspecified)	0.8	-4.4	2.9	55.7*	-87.1	2.1	38.6*	36.4*
COC(=O)CCCN1C(=O)c2cccc3cccc(c23)C1=O	0.9	41.6	-0.1	35.3*	2.0	6.6	128.8*	111.0*
O=C(Nc1cccc(C(=O)O)c1)/C(=C\c1ccccc1)NC(=O)c1ccccc1	-0.3	8.3	3.8	-1.6	2.0	0.9	nt	nt
CC(=O)Nc1ccc(-c2cn3ccsc3n2)cc1	1.5	-7.9	-7.2	-1.6	-1.1	1.9	nt	nt	DNA intercalat=>35
C/C(=N\NC(=O)c1cc2ccccc2cc1O)c1ccccn1	0.0	95.8	18.2	4.1	-2.4	20.0	nt	nt
O=C1CCN2C=Nc3cccc4ccc1c2c34	39.1*	-1.7	-11.4	-8.1	-406.6	10.7	nt	nt	DNA intercalat=12.7*
CC1=CC(c2ccc(Cl)cc2)n2nc(NC(=O)CCCC(=O)O)nc2N1 (stereo unspecified)	-0.8	-8.1	4.1	75.0*	-16.2	1.8	58.9*	45.1*
CCOC(=O)c1cc2c(=O)n3ccccc3nc2n(CCCOC)c1=NC(=O)c1cccnc1	-5.5	-0.1	4.5	nt	-62.9	nt	nt	nt
CC(C)(C)C1(C)OC(=O)C(=Cc2ccc(OCC(=O)Nc3ccccc3)cc2)C(=O)O1 (stereo unspecified)	1.1	-5.5	2.1	1.2	1.2	15.2	nt	nt	DNA intercalat=>35
CN1CC=C2C(C#N)=C(N)C(C#N)(C#N)C(c3ccsc3)C2C1 (stereo unspecified)	4.3	7.7	9.6	29.9*	-57.1	8.3	79.2*	65.0*
O=C(CSCc1ccccc1)Nc1ccc2c(c1)C(=O)NC2=O	-1.0	-8.0	5.0	-0.2	0.2	9.9	nt	nt
CC(=O)N1N=C(c2ccccc2O)CC1c1cccs1 (stereo unspecified)	1.8	-10.7	-3.4	6.1	-0.6	15.4	nt	nt
Cc1ccc(-c2cc(C(=O)NCCN3CCOCC3)c3ccccc3n2)o1	3.3	-9.0	-6.3	42.8*	-60.7	22.7	119.7*	89.5*
CCCC[n+]1ccn(-c2nc3ccccc3nc2[N-]S(=O)(=O)c2ccccc2)c1	1.0	-7.9	6.1	33.1*	-4.8	14.4	+	196.9*
C=CCn1c(=O)[nH]c2cc(C(=O)N3CCN(c4cccc(Cl)c4)CC3)ccc2c1=O	0.0	58.9	-14.9	0.5	-0.9	2.2	nt	nt
FC(F)(F)c1nc2nc(Cl)c(Cl)nc2n1CCCN1CCOCC1	nt	nt	nt	47.6*	nt	20.4	+	+
Cc1ccc(Cl)cc1N1CCN(C(=O)C2CCN(S(C)(=O)=O)CC2)CC1	5.8	-6.7	-11.2	4.7	-1.1	3.5	nt	nt	DNA intercalat=>35
NC(=S)N/N=C/c1ccc2cccc(OCc3ccccc3)c2n1	-2.6	88.6	-46.2	40.1*	7.4	17.5	47.0*	36.8*
Cc1c(C(=O)N2CCN(C3CCS(=O)(=O)C3)CC2)oc2c(F)cccc12 (stereo unspecified)	0.8	-2.9	-1.3	6.4	nt	2.8	nt	nt
CCCOc1ccc2c3c(c(=O)oc2c1)CCCC3	2.2	15.3	-7.7	60.0*	3.4	3.0	97.1*	76.0*
SMILES	Mtb UGM inh	Mtb bLac sens	Rv3671c inh	Mtb FBA inh	RecA splice inh	GDH-TPI counter-1	Mtb FBA confirm	GDH-TPI counter-2	others
COc1ccc(-c2cc3nc(NCCN4CCCC4)n(C)c(=O)c3s2)cc1OC	nt	nt	nt	38.9*	nt	20.4	96.1*	72.5*
CCCC(=O)Nc1nc2nc(-c3ccccc3)cc(-c3ccccc3)n2n1	1.4	-7.1	-11.1	6.9	-2.3	17.7	nt	nt
COC(=O)c1c(NC(=O)c2cccc(S(=O)(=O)N3CCN(C)CC3)c2)sc(C)c1C	1.9	0.0	-2.1	2.6	-1.6	11.2	nt	nt
Nc1ccc2nc(-c3ccc(-c4nc5ccc(N)cc5[nH]4)cc3)[nH]c2c1	4.4	-1.7	38.7*	nt	-18.0	nt	nt	nt	Rv3671c cf=50.3*
CC(=O)Nc1cccc(C(=O)OCC(=O)Nc2ccc(Cl)cn2)c1	-2.2	-0.5	-8.9	3.6	-0.9	10.3	nt	nt
CC1CCCCN1Cc1c(O)ccc2c(=O)c(-c3ccccc3)coc12 (stereo unspecified)	-0.7	-1.6	-4.9	65.8*	-3.3	15.2	77.0*	56.9*
Cc1cccn2c(=O)c3cc(C(=O)NC4CCCCC4)c(=N)n(Cc4ccc(F)cc4)c3nc12	0.9	98.0	5.9	30.8*	-3.8	-1.0	+	+
Cc1ccccc1CNS(=O)(=O)c1c(C(=O)N2CCCCC2)c(C)n(C)c1C	-2.8	4.0	-0.3	1.6	1.5	-10.3	nt	nt
O=c1[nH]cnc2nc(-c3ccccc3)c(-c3ccccc3)nc12	-1.5	4.5	-2.2	50.0*	-2.1	9.7	8.0	3.5
NS(=O)(=O)c1ccc(CCNC(=O)CSc2cccs2)cc1	0.0	12.1	-18.6	96.6*	-0.8	1.3	87.4*	56.5*
CCCCNc1nccnc1-c1cccc(C=O)c1	nt	nt	nt	24.5	nt	13.7	nt	nt
CCOC(=O)Cc1csc(NS(=O)(=O)c2ccc(SC)cc2)n1	4.9	-0.5	4.2	4.0	3.4	-1.9	nt	nt
O=C(c1cc2c(s1)CCCC2)N1CCN(c2ccccc2)CC1	-0.3	-6.8	1.0	34.4*	3.2	-1.3	83.5*	66.8*
N#CC1(P(=O)(c2ccccc2)c2ccccc2)CCCC1	1.4	-8.3	81.2*	-0.9	0.5	6.6	nt	nt	Rv3671c cf=1.7
CC(SC1=NCCN1S(=O)(=O)c1ccccc1)c1ccccc1 (stereo unspecified)	2.4	1.0	2.9	-0.3	7.2	4.1	nt	nt
COCCn1c(SCC(=O)N2CCC(C)CC2)nc2c([nH]c3ccccc32)c1=O	-2.1	?	12.4	1.0	5.1	9.9	nt	nt
Cc1ccc(S(=O)(=O)NCc2ccccc2)cc1C(=O)N(C)CC(=O)Nc1c(Cl)cccc1Cl	0.4	-4.9	3.0	1.5	0.8	1.7	nt	nt
